# Measured values as given in PubChem BioAssay (Tox21).
# The source made the active and inactive calls. A call without a number means that no potency is given here. Calls follow the shape of the full dose curve.
# Biological target: Muscarinic acetylcholine receptor M1 (Homo sapiens) (UniProt P11229)
# Experiment: Cholinergic receptor muscarinic 1 (CHRM1) small molecule agonists, cell-based qHTS assay (AID 1963589); also: nearly all actives have a fitted effect of over 35% in size
# Details: CHRM1-CHO cells, agonist mode, calcium flux fluorescence; series mostly up to 76.8 µM
# Source text: National Center for Advancing Translational Sciences [NCATS]
# Division of Preclinical Innovation [DPI]
# U.S. Environmental Protection Agency [EPA]
# National Institutes of Environmental Health Sciences [NIEHS]
# National Toxicology Program [NTP]
# U.S. Food and Drug Administration [FDA]
# The CHRM1 is a muscarinic receptor. This receptor plays a crucial role in learning and memory processes and has long been identified as a promising therapeutic target for the improvement of cognitive decline in Alzheimer's disease (AD). The CHRM1-CHO cell line stably expressing human muscarinic acetylcholine receptor M1 (CHRM1) can be used for screening agonists and antagonists of interactions between CHRM1 and its ligands. The CHRM1-CHO Calcium Flux Assay is a homogeneous fluorescence-based assay for detecting the intracellular calcium level using FDSS kinetic plate reader system.
# CHRM1-CHO cells were dispensed at 1000 cells/3uL/well in 1536-well black-clear bottom plates using a Multidrop Dispenser. After the assay plates were incubated at a 37 C/5% CO2 incubator for 18 h, 3 uL of Dye Loading Buffer was transferred to the assay plate by a Flying Reagent Dispenser. The assay plates were incubated at 37 C for 1h. For agonist mode, 23 nL of compounds dissolved in DMSO, positive controls or DMSO only was transferred to the assay plate by a pin tool. […] Each test compound was measured at 15 concentrations in three independent runs.
# Chain of Muscarinic acetylcholine receptor M1 (Homo sapiens) (P11229 whole entry, looked up): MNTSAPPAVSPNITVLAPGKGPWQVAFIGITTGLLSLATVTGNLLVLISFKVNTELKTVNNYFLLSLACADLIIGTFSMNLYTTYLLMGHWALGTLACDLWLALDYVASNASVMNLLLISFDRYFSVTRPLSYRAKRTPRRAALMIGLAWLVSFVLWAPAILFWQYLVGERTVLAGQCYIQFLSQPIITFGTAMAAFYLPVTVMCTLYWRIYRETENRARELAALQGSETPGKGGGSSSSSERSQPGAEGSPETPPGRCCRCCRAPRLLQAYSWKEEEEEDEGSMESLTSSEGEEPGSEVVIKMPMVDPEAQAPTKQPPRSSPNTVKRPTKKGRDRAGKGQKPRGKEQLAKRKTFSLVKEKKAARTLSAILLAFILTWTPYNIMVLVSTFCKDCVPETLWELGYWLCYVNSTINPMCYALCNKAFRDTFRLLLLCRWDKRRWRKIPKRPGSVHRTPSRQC
row,SMILES,Potency
1,CCOP(=O)(OCC)Oc1ccc([N+](=O)[O-])cc1,inactive
2,CCCCCc1cc(O)cc(O)c1,inactive
3,Cc1cccc([N+](=O)[O-])c1,inactive
4,O=C(O)CC[N+](=O)[O-],inactive
5,Cn1c(-c2ccccc2)cc(-c2ccccc2)[n+]1C,inactive
6,C=CC1CC=CCC1 (stereo not given),inactive
7,C[C@]12CCC(=O)C=C1CC[C@@H]1[C@@H]2CC[C@]2(C)C(=O)CC[C@@H]12,inactive
8,[N-]=[N+]=[N-],inactive
9,CC(C)(N)Cc1ccccc1Cl,inactive
10,COP(=S)(OC)Oc1ccc(S(=O)(=O)N(C)C)cc1,inactive
11,CN(C)P(=O)(N(C)C)N(C)C,inactive
12,COc1ccc(CO)cc1,inactive
13,ClC1(Cl)C2(Cl)C3(Cl)C4(Cl)C(Cl)(Cl)C5(Cl)C3(Cl)C1(Cl)C5(Cl)C24Cl (stereo not given),inactive
14,Nc1ccccc1C(=O)OCC(O)CO (stereo not given),inactive
15,CC[n+]1c(-c2ccccc2)c2cc(N)ccc2c2ccc(N)cc21,inactive
16,CC(C)=CCN1CC[C@@]2(C)c3cc(O)ccc3C[C@@H]1[C@@H]2C,inactive
17,C1CCC(NC2CCCCC2)CC1,inactive
18,NC(=S)Nc1ccccc1,inactive
19,COC(=O)c1cncn1C(C)c1ccccc1 (stereo not given),inactive
20,Clc1cccc(C(Cl)(Cl)Cl)n1,inactive

row,SMILES,Potency
1,Cc1cnc(C2=NC(C)(C(C)C)C(=O)N2)c(C(=O)O)c1 (stereo not given),inactive
2,CC(C)(C1CCC(O)CC1)C1CCC(O)CC1 (stereo not given),inactive
3,C[C@]12CCC(=O)C(O)=C1CC[C@@H]1[C@@H]2CC[C@]2(C)C(=O)CC[C@@H]12,inactive
4,Nc1ccc(N)cc1,inactive
5,ClCOCCl,inactive
6,CCCCN(CCCC)N=O,inactive
7,COc1c(C(C)(C)C)cc([N+](=O)[O-])c(C)c1[N+](=O)[O-],inactive
8,ClCC1CO1 (stereo not given),inactive
9,CCCCCCCCCCCC#N,inactive
10,CCOP(=S)(OCC)Oc1cc(C)nc(C(C)C)n1,inactive
11,CN1C(=O)NC(=O)C(C)(C2=CCCCC2)C1=O (stereo not given),inactive
12,CNC(=O)Oc1ccccc1OC(C)C,inactive
13,S=c1[nH]c2ccccc2[nH]1,inactive
14,COC(=O)c1ccccc1CS(=O)(=O)NC(=O)Nc1nc(OC)cc(OC)n1,inactive
15,C(CCOCC1CO1)COCC1CO1 (stereo not given),inactive
16,CCCC(=O)Cl,inactive
17,CCCC1COC(Cn2cncn2)(c2ccc(Cl)cc2Cl)O1 (stereo not given),inactive
18,O=[N+]([O-])c1ccc(Cl)c([N+](=O)[O-])c1,inactive
19,Cc1cccc(N)c1C,inactive
20,Cc1ccc(OP(=O)(Oc2ccc(C)cc2)Oc2ccc(C)cc2)cc1,inactive
